LASV entry inh – Lassa virus entry inhibition; Lassa virus pseudotype entry inhibition, cell reporter; Potency, µM (highest dose often 37.9 µM), inactives show top-dose activity change, negative = inhibition, most hits filed as inhibitors; 1.2% of 300,000 active; AID 540256; calls by dose curve; tested in HEK293 cells; further: potency means the concentration at half of the fitted maximal effect; on the % scale 0 is the no-effect control and ±100 the full control effect; nearly all actives have a fitted effect of over 50% in size
Shiga inhibitor – inhibitors of Shiga toxin in Vero cells; Vero cells, Shiga toxin protein synthesis inhibition reporter; inhibition, % at 38.7 µM; 9.2% of 290,000 active; in the data active means inhibition mostly above about 28%, no sharp cut-off; inactive means mostly below about 43%; further: 0% is about no effect
Vaccinia Venus – vaccinia inhibition (Venus reporter); Potency, µM (top dose mostly 36.5 µM), without a hit: top-dose activity change, negative = inhibition, actives largely listed as inhibitors; 0.46% of 330,000 active; AID 720580; Vaccinia virus Venus reporter expression, fluorescence; calls by dose curve; tested in A549 cells; further: potency means the concentration at half of the fitted maximal effect; on the % scale 0 is the no-effect control and ±100 the full control effect; nearly all actives have a fitted effect of over 30% in size
Vaccinia mCherry – vaccinia inhibition (mCherry reporter); Potency, µM (top dose mostly 36.5 µM), inactives show at the highest dose activity change, negative = inhibition, hits mostly inhibitors; AID 720579; 0.63% of 310,000 active; Vaccinia virus mCherry reporter infection, fluorescence; calls by dose curve; tested in A549 cells; further: potency means the concentration at half of the fitted maximal effect; on the % scale 0 is the no-effect control and ±100 the full control effect; nearly all actives have a fitted effect of over 35% in size
MARV entry inh – blocks Marburg virus binding to or entry into cells; Marburg virus pseudotyped entry inhibition, cell reporter; Potency, µM (highest dose often 37.8 µM), for the others: at the top dose activity change, negative = inhibition, actives largely listed as inhibitors; 1.8% of 300,000 active; calls by dose curve; tested in HEK293 cells; further: potency means the concentration at half of the fitted maximal effect; on the % scale 0 is the no-effect control and ±100 the full control effect
Cycloheximide cs – counter-screen hit for Shiga toxin inhibitors, cycloheximide. cell reporter, cycloheximide protein synthesis inhibition counterscreen. max response, %. 12% of 300,000 active. AID 2314; in the data active means max response mostly above about 13%, no sharp cut-off; inactive means mostly below about 14%; further: read at 38.3 µM for the half of the compounds with a filed dose; 0% is about no effect
The depositor's hits bear a star; i = inactive; u = inconclusive; x = no result shown; [ ] = remark or other dose. The full list was thinned out, with hits kept by preference.

SMILES	LASV entry inh	Shiga inhibitor	Vaccinia Venus	Vaccinia mCherry	MARV entry inh	Cycloheximide cs
O=C(C[n+]1ccccc1Br)c1ccc(O)c(O)c1	x	x	5.1%	-20.1%	x	x
Cc1cc(NC(=O)CSc2nc3c(c(=O)n2Cc2ccccc2)SC(C)C3)no1 (stereo unspecified)	x	14.9	-4.1%	-3.0%	x	-5.2
CCCN1CN=C(Nc2nc3ccccc3o2)NC1	14.2%	129.5*	1.0%[7.34 µM]	i[7.34 µM]	19.8%[46.1 µM]	32.3*
Cc1csc2nc(CSc3ccc(Cl)cc3)cn12	u	78.5*	-13.3%	i	u	48.9*
O=C(Nc1cc(S(=O)(=O)N2CCOCC2)ccc1N1CCOCC1)c1ccc(S(=O)(=O)N2CCCCC2)cc1	-23.5%	-16.7	-6.4%	7.5%	u	-4.1
CCN(N=O)c1ccc(C=C2C=Cc3ccccc32)cc1	3.98µM*	x	-3.7%	i	u	x
CSc1ccccc1NC(=O)c1ccc(CN2CCOCC2)cc1	14.4%[46.1 µM]	51.9*	-3.5%	-9.0%	u	12.9*
Fc1cccc(F)c1/C=N/N1CCOCC1	3.9%	16.8	-9.8%	i	3.0%[46.1 µM]	19.4
CN(C)S(=O)(=O)c1ccc(NC(=O)C2COc3ccccc3O2)cc1 (stereo unspecified)	x	27.7	-3.9%	-11.2%	x	10.8*
CCOC(=O)c1cnc2c(C)cc(C)cc2c1Nc1ccc(OCc2ccccc2)cc1	-0.2%[46.1 µM]	x	-4.9%	-3.0%	x	x
CCOC(=O)N/N=C\c1ccc(OC/C=C/c2ccccc2)c(OC)c1	u	22.5	-10.0%	-17.5%	-2.4%	11.9
CCOC(=O)c1cc2c(=O)n3ccccc3nc2n(CC2CCCO2)c1=NC(=O)c1cccc(C)c1 (stereo unspecified)	u	x	u	u	-0.3%[46.1 µM]	x
Cc1cc(C)c2c(N)c(-c3nc4ccccc4[nH]3)sc2n1	u	80.7*	-10.7%	-14.1%[1.46 µM]	-29.7%	44.6*
CS(=O)(=O)Nc1cccc(-c2cnc3ccccc3n2)c1	-55.3%[46.1 µM]	84.6*	-24.2%	0.1%	u	36.9*
CN1CCc2c(sc3nc(SCC(=O)NCc4ccco4)n(-c4ccccc4)c(=O)c23)C1	x	47.6*	x	x	x	38.6*
Cn1cccc1C(=O)NCc1ccc(Cl)cc1	11.0%	-5.3	-4.4%	10.4%	-0.2%[46.1 µM]	10.5
Cc1ccc(Nc2nc(=O)c3cccnc3s2)c(Br)c1	u	31.8	2.1%[7.34 µM]	u	u	18.6*
O=[N+]([O-])c1ccc(O)c(C=Nc2ccc3c(c2)OCO3)c1	-9.3%	16.1*	-4.2%	u	7.3%[46.1 µM]	23.6*
COc1ccc(OC)c(S(=O)(=O)NCCCc2ccccc2)c1	-3.7%[46.1 µM]	11.3	7.6%	i	2.1%[46.1 µM]	0.7
N/C(=N\OC(=O)c1ccc(Cl)c(Cl)c1)c1ccccn1	u	106.8*	x	x	u	19.0*
CC(CN1CCN(C/C=C/c2ccccc2)CC1)c1ccccc1 (stereo unspecified)	28.1%	x	6.8%	-5.0%	u	-2.8
COc1ccc(-c2nnc(SCC(=O)Nc3ccc(F)cc3)s2)cc1	11.2%[46.1 µM]	x	-11.6%	-4.9%	x	x
CCOc1ccc(NC(=O)c2cccnc2C(=O)O)cc1	1.8%	17.7	-17.2%	-15.6%	0.8%	18.3
Cc1ccc(C(=O)N2CCN(S(=O)(=O)c3ccc(C(C)C)cc3)CC2)s1	-1.4%	x	-16.9%	-9.2%	-29.3%	x
CN(C)C(=S)Nc1nc2ccccc2s1	x	103.9*	-24.4%	-16.6%	x	37.7*
SMILES	LASV entry inh	Shiga inhibitor	Vaccinia Venus	Vaccinia mCherry	MARV entry inh	Cycloheximide cs
CC(C)(C)c1ccc(C(=O)Nc2ccccc2Cl)cc1	x	49.8*	x	x	x	19.1
O=C(Nc1ccc2c(c1)OCO2)c1ccc(CN2CCOCC2)cc1	-16.7%	59.8*	-5.1%	-9.9%	-15.9%[46.1 µM]	39.7*
Cc1cc(C)cc(NC(=O)C2COc3ccccc3O2)c1 (stereo unspecified)	x	x	-10.1%	-2.6%	x	x
COc1cccc(/C=N/Nc2ncnc3c2ncn3Cc2ccccc2)c1O	7.31µM*	-4.8	u	3.16µM*	u	-1.8
COc1cccc(/C=N/N2C(=O)NC3(CCCCC3)C2=O)c1O	u	51.4	-13.7%	-15.4%	12.1%	37.2*
O=Nc1ccc(/C=C/c2ccnc3ccccc23)cc1	x	x	-10.7%	-13.9%	x	x
CC(=O)c1ccc2c3c(cccc13)C(=O)N(CCc1ccccc1)C2=O	x	48.6*	x	x	x	31.8*
CSc1nc2ccc3nc(NC(=O)C4COc5ccccc5O4)sc3c2s1 (stereo unspecified)	x	22.4	u	i	x	5.1
Cc1cccc(-c2nc(CN3CCN(C(=O)C4CCCO4)CC3)cs2)c1 (stereo unspecified)	u	6.9	-22.1%	-7.0%	-36.1%	7.6*
Fc1ccccc1NC(=S)N1CCC(c2ccccc2)C1 (stereo unspecified)	u	164.2*	-22.4%	i	1.6%[46.1 µM]	61.6*
S=C(Nc1ccc2c(c1)OCCO2)Nc1ccccc1Cl	2.6%[46.1 µM]	48.0*	-15.9%	u	23.8%[46.1 µM]	32.7*
Cc1cc(=O)n2[nH]c(N)c(N=Nc3ccccc3F)c2n1	1.5%	-3.0	-24.2%	-12.1%	u	0.2
COc1ccc(C(=O)Nc2cc(OC)nc(OC)n2)cc1	u	52.7*	-1.4%	-22.0%	-23.9%	18.6*
COC(=O)c1c(Oc2ccc(C(C)=O)cc2)nnc(-c2ccccc2)c1-c1ccccc1	u	x	-17.0%	-14.2%	6.31µM*	x
COCCCNCCOCCOc1ccccc1-c1ccccc1	u	-3.3	-22.1%	-24.3%	u	-2.6
COC(=O)C(=Cc1ccc(OCc2ccc([N+](=O)[O-])cc2)c(OC)c1)C(=O)OC	u	41.8*	-16.3%	x	u	23.9*
Cc1sc(NC(=O)C2CCCCC2C(=O)O)c(C(N)=O)c1-c1ccccc1 (stereo unspecified)	-8.9%	40.5*	-17.3%	x	u	38.0*
O=C(CN1CCOCC1)N/N=C/C=C/c1ccccc1	1.9%	10.7	3.2%	-6.1%	25.1%[46.1 µM]	25.2*
Cc1cc(NC(=O)c2ccc(Cl)cc2)c(C)cc1O	-1.3%[46.1 µM]	65.5	-9.9%	-7.9%	u	12.7
Cn1ccc2c(-c3ccc(C(C)(C)C)cc3)cc3c(c21)C1CCC3O1 (stereo unspecified)	u	x	-0.4%	3.2%	x	x
CCC(Sc1nc2ccsc2c(=O)n1-c1ccc(Cl)c(C)c1)C(=O)NCc1ccco1 (stereo unspecified)	-16.8%	44.4*	-10.1%	-9.9%	u	24.6*
Cc1[nH]n(-c2ccccc2)c(=O)c1C(=O)Nc1ccccc1	14.4%[46.1 µM]	30.7	-3.7%	-12.2%	10.8%[46.1 µM]	16.4*
CCOC(=O)C1C(=O)N(C(=O)c2cncc(Br)c2)CC1c1ccccc1 (stereo unspecified)	-15.9%	-11.1	-5.1%	-11.5%	1.7%	-1.7
CN(C)CCCNS(=O)(=O)c1ccc(NC2CCCCCC2)c([N+](=O)[O-])c1	-1.7%[46.1 µM]	1.1	-19.5%	8.91µM*	u	-4.8
O=C(Nc1ccc2c(c1)OCO2)c1ccc(=O)[nH]n1	x	51.7*	-5.5%	-26.4%	x	17.9*
CCCn1c(SCC(=O)NCc2ccco2)nc2c1c(=O)n(C)c(=O)n2C	0.2%	-8.0	x	x	15.4%	-1.3
CCCS(=O)(=O)NCc1c(C)ncc2c1CCN(C(=O)/C=C/c1ccc(F)cc1F)C2	x	x	-8.0%	-6.2%	x	x
COc1cc(C(=O)NNC(=O)c2cccc(Cl)c2)ccc1OCC(=O)N1CCOCC1	4.6%	x	1.3%	-2.5%	-1.3%	x
CCOc1ccc(-c2cn3nc(CC(C)C)sc3n2)cc1	u	x	-22.3%	-14.1%	u	x
Nc1nc2c(F)cccc2s1	-1.8%	-12.0	0.1%	-12.1%	18.7%	10.5

Bioassay records deposited in PubChem by National Center for Advancing Translational Sciences (NCATS).
